A short description of assay [1]: NCI Yeast Anticancer Drug Screen. Data for the rad50 strain (AID 155).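 Also: 0% = growth of vehicle-only cultures of the same strain.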 As to conditions: S. cerevisiae rad50 strain growth inhibition; at 50.0 µM; hits give high values. The essentials:
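A DNA repair-deficient yeast mutant serves as the test organism; compound-induced growth inhibition is calculated against vehicle-treated cells.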

Assay [2] is described as follows: NCI Yeast Anticancer Drug Screen. Data for the mec2-1 strain (AID 157). As to conditions: S. cerevisiae mec2-1 strain, at 50.0 µM, hits give high values. Put shortly:
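Growth inhibition is read against vehicle-treated controls after compound exposure of the mec2-1 yeast strain, which is defective in DNA damage repair or cell cycle control.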

Assay [3] in a line: NCI Yeast Anticancer Drug Screen. Data for the sgs1 mgt1 strain (AID 161).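 Also: 0% = growth of cultures given vehicle only.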 As to conditions: S. cerevisiae sgs1 mgt1 strain, at 50.0 µM, hits give high values. The essentials:
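This yeast growth screen uses a strain with defined DNA-repair lesions; compound-treated growth is compared with vehicle-treated growth.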

Assay [4] can be described thus: NCI Yeast Anticancer Drug Screen. Data for the cln2 rad14 strain (AID 165).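 Also: 0% = growth equal to vehicle treated cultures.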 As to conditions: S. cerevisiae cln2 rad14 strain, at 50.0 µM, hits give high values. The essentials: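 Growth inhibition, relative to vehicle-treated controls, is the read-out. The test organism is a yeast strain with defined genetic alterations, cln2 rad14.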
Assay [5] can be described thus: NCI Yeast Anticancer Drug Screen. Data for the bub3 strain (AID 167). As to conditions: S. cerevisiae bub3 mutant strain, at 50.0 µM, hits give high values. The essentials: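 Inhibition values come from growth of compound-treated mutant yeast normalised to vehicle-treated controls.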
Assay [6] in a line: NCI Yeast Anticancer Drug Screen. Data for the mlh1 rad18 strain (AID 175). Conditions: S. cerevisiae mlh1 rad18 strain growth inhibition; at 50.0 µM; hits give high values. Put shortly: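 Cells of a genetically altered yeast strain, deficient in DNA damage repair, were treated with compound. Their growth was then compared with that of vehicle-treated cultures to give inhibition.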

This is part of a sample that, as a whole, favours compounds with a hit. Of some 79,000 tested, about 15% had one in any assay. Values without a mark were called inactive. Calls of active or inactive are those of the source. Rule as the data show it: active = growth inhibition above about 70%; inactive = the rest.

On to `CN1CCC(c2ccccc2)(c2ccccc2)OC1c1ccccc1` (stereo unspecified), for which the growth inhibition in assay [1] was 1.65%; in assay [2], -12.2%; in assay [3] it was -7.85%; in assay [4], 1.35%; in assay [5], 8.85%; in assay [6], -18.2%.

As to `Nc1ccc(N2N=C(N3CCCC3)CC2=O)cc1`, the growth inhibition was -26.6% in assay [1]; -48.8% in assay [2]; -10.8% in assay [3]; 1.2% in assay [4]; -12.7% in assay [5]; -23.4% in assay [6].

For the molecule `C=CCOC(=O)OCCOC(=O)OCC=C`, the growth inhibition in assay [1] was 6.4%; in assay [2], -4.7%; in assay [3], -2.05%; in assay [4], -1.55%; in assay [5], 24.1%; in assay [6], -1.55%.

Consider `O=S1OC(c2ccccc2)(c2ccccc2)C(c2ccccc2)(c2ccccc2)O1`, for which the growth inhibition was -29.9% in assay [1]; -16.6% in assay [2]; 2.2% in assay [3]; 11.6% in assay [4]; -13.2% in assay [5]; -17.4% in assay [6].

In the case of `OCC(O)C(OC1OC(CO)C(O)C(O)C1O)c1nn(-c2ccc(F)cc2)c2nc3cc(Cl)c(Cl)cc3cc12` (stereo unspecified), the growth inhibition in assay [1] is 13.6%; in assay [2] it was -10.1%; in assay [3] it was -26.8%; in assay [4], 29.9%; in assay [5] it was 6.45%; in assay [6] it was -1.55%.

As to `CN(C)CC(CCC(=O)c1ccccc1)C(=O)c1ccccc1` (stereo unspecified), the growth inhibition in assay [1] was 8.05%; in assay [2], 15.8%; in assay [3], 26.2%; in assay [4], -45.8%; in assay [5], 14.2%; in assay [6], 5.5%.

For the molecule `N#Cc1cccc(Br)c1`, the growth inhibition in assay [1] is -11.9%; in assay [2], -15.8%; in assay [3], -1%; in assay [4], -11.4%; in assay [5] it was -14.9%; in assay [6], 13.1%.

In the case of `CNCC(=O)Nc1ccc2c(c1)C(=O)c1ccc(NC(=O)CNC)cc1C2=O`, the growth inhibition in assay [1] is 11.5%; in assay [2], 13.9%; in assay [3] it was 19.4%; in assay [4], -2.25%; in assay [5], -11.9%; in assay [6], 23.8%.

For the molecule `CCOC(=O)c1ccc(NC(=O)Nc2ccc(F)c([N+](=O)[O-])c2)cc1`, the growth inhibition in assay [1] is 7.3%; in assay [2] it was 46.1%; in assay [3], 46.5%; in assay [4], 7%; in assay [5], 28.9%; in assay [6], 23.6%.

Regarding `c1ccc2cc3c(cc2c1)OP1(=NP2(=NP4(=N1)Oc1cc5ccccc5cc1O4)Oc1cc4ccccc4cc1O2)O3`, the growth inhibition is 67.7% in assay [1]; 28.1% in assay [2]; 33.6% in assay [3]; 18.8% in assay [4]; 15.7% in assay [5]; 12.6% in assay [6].

Turning to `CCCCCCCCCCCCCCCC[N+](C)(C)CCN`, the growth inhibition in assay [1] is 98.9% (active); in assay [2], 50.8%; in assay [3], 58.4%; in assay [4], 73.4% (active); in assay [5], 49.2%; in assay [6] it was 59.7%.

On to `CCOC(=O)C1CCCc2sc(N)c(C#N)c21` (stereo unspecified), for which the growth inhibition is 1.15% in assay [1]; -13.8% in assay [2]; 4.2% in assay [3]; -28.4% in assay [4]; 3.15% in assay [5]; 0.95% in assay [6].

For `CC(C)NC(=O)CCC(=O)O`, the growth inhibition was -14.9% in assay [1]; 21.6% in assay [2]; -17.9% in assay [3]; -5.65% in assay [4]; 12.1% in assay [5]; 0.5% in assay [6].

Consider `CCOC(=O)c1c[nH]c2c(Cl)c(C)ccc2c1=O`, for which the growth inhibition in assay [1] is -40.1%; in assay [2], -48.1%; in assay [3], -17.6%; in assay [4], -110%; in assay [5], -30.1%; in assay [6], -4.75%.

Regarding `CCCCCCCCCCCCCCCCNc1nc(=S)cc(C)[nH]1`, the growth inhibition is -10.2% in assay [1]; -27.6% in assay [2]; -5.05% in assay [3]; -14.6% in assay [4]; -25% in assay [5]; -10.9% in assay [6].

Regarding `Cc1cc(C)c(NC(=O)Nc2ccc(C(Cl)(Cl)Cl)cc2)c(C)c1`, the growth inhibition is 4.9% in assay [1]; 11.5% in assay [2]; 8.8% in assay [3]; 7% in assay [4]; 2.9% in assay [5]; 2.8% in assay [6].

`CCNC(CC1CCCCC1)C(=O)O` (stereo unspecified): the growth inhibition is -6.15% in assay [1]; 7.5% in assay [2]; -1.8% in assay [3]; 14.2% in assay [4]; 13.2% in assay [5]; 6.35% in assay [6].

For `Cc1cccc(NC(=O)CC(=O)N2N=C(N3c4ccccc4Sc4ccccc43)CC2c2ccccc2)c1` (stereo unspecified), the growth inhibition was -1.85% in assay [1]; -5.5% in assay [2]; -10.1% in assay [3]; -9.55% in assay [4]; -5.35% in assay [5]; -41.8% in assay [6].

`CCC(C)C(C(=O)OCCC[N+]1(C)CCCCC1)c1ccccc1` (stereo unspecified): the growth inhibition in assay [1] is 49.9%; in assay [2] it was -6.75%; in assay [3], 18.2%; in assay [4] it was -4.4%; in assay [5] it was 5.75%; in assay [6] it was 14%.

Take `COc1nc(NC2OCC(O)C(O)C2O)c(NC2OCC(O)C(O)C2O)c(=O)n1C` (stereo unspecified): the growth inhibition in assay [1] is -7.5%; in assay [2], -1.7%; in assay [3], -11.6%; in assay [4] it was 22.5%; in assay [5], -31.1%; in assay [6], -12.2%.

For the molecule `CC1=C(/C=C/C(C)=C\c2cc(C)cc(=O)o2)C(C)(C)CCC1`, the growth inhibition was 23.1% in assay [1]; -1.5% in assay [2]; 8.7% in assay [3]; -26.6% in assay [4]; 5.75% in assay [5]; 16.9% in assay [6].

The values are drawn from PubChem BioAssay (NCI).
